Source: PubChem BioAssay (National Center for Advancing Translational Sciences (NCATS))
Compounds with a hit are over-represented: about 7.3% of the library has one in this group of screens.
HCV inh: blocks hepatitis C virus. Huh7.5.1 HCVcc-Cre infection, luciferase reporter, 44 h. Potency, µM (titrated, usually from 41.8 µM), inactives show top-dose activity change, negative = inhibition, actives largely listed as inhibitors. 340,000 tested, 3.4% active. AID 651820; further: potency means the concentration at half of the fitted maximal effect
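Seed cells (1,000/well) for 4 h; treat with compound and infect with HCVcc-Cre, moi about 0.5. Incubate 44 h, then detect luciferase activity.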
AmpC detergent: inhibitors of E. coli AmpC beta-lactamase with detergent | P00811 | AmpC hydrolysis of nitrocefin, absorbance 480 nm, 0.01% Triton | Potency, µM (top dose mostly 114 µM), for inactives: top-dose activity change, negative = inhibition, hits mostly inhibitors | 370,000 tested, 0.041% active | AID 485294;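 further: potency means the concentration at half of the fitted maximal effect; 0% = no-compound wells and -100% = no-enzyme wells; nearly all actives have a fitted effect of over 25% in size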
Target sequence (P00811 whole entry, looked up): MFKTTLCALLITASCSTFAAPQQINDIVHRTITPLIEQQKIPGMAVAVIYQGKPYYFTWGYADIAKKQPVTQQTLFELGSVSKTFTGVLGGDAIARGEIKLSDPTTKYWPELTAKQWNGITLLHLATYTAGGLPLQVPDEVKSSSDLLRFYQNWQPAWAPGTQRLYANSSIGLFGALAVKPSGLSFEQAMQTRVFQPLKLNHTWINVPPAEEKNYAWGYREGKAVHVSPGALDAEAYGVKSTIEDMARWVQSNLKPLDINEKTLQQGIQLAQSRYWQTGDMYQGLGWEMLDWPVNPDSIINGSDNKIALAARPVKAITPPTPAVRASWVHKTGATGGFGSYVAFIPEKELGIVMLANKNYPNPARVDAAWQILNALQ
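AmpC (5.3 nM in the dispensed reagent) in 20 mM phosphate pH 7.0 with 0.01% (detergent screen) or 0.0001% Triton X-100 was preincubated with compounds for 15 min at room temperature. Nitrocefin was then added from an 800 uM solution, and hydrolysis was followed at 480 nm.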
FMDV inh: antivirals against foot and mouth disease virus; AID 1159524; FMDV antiviral cell-based qHTS; 410,000 tested, 1.2% active; Potency, µM (series often up to 57.9 µM), for inactives: at the highest dose activity change, negative = inhibition, most hits filed as inhibitors; calls by dose curve; tested in HEK293T cells; further: read-out not given here; potency means the concentration at half of the fitted maximal effect; nearly all actives have a fitted effect of over 45% in size
AmpC inh no detg: AmpC beta-lactamase inhibition without detergent. 330,000 tested, 0.52% active. Potency, µM (titrated, usually from 57.1 µM), for inactives: at the top dose activity change, negative = inhibition, most hits filed as inhibitors. P00811. AID 485341. AmpC nitrocefin hydrolysis, absorbance 480 nm, 0.0001% Triton;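 further: potency means the concentration at half of the fitted maximal effect; plate controls were no compound for no effect and no enzyme for full effect; nearly all actives have a fitted effect of over 20% in size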
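AmpC (5.3 nM in the dispensed reagent) in 20 mM phosphate pH 7.0 with 0.01% (detergent screen) or 0.0001% Triton X-100 was preincubated with compounds for 15 min at room temperature. Nitrocefin was then added from an 800 uM solution, and hydrolysis was followed at 480 nm.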
HCMV inh: inhibitors of human cytomegalovirus. AID 1259415. activity change, negative = inhibition, % at 57.5 µM. 410,000 tested, 4.5% active. HFF cells, HCMV-luciferase reporter, 72 h; active compounds read low; in the data active means activity change below about -60%; inconclusive means no clear call, values can overlap the other calls; inactive means above about -39%
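Cell-based, HFFs, 1000 cells/well, 16 h 37C; cpds in DMSO + HCMV-luc, MOI 1 PFU/cell; 72 h 37C; OneGlo luminescence after 5 min RT; norm. to buffer vs Salinomycin 10uM.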
Numbers without * were called inactive; ? = inconclusive; · = no result shown; ! = not active in a repeat. Unless noted, the call rests on the fitted dose curve; in most records, active means well fitted curve in the direction sought with a large enough effect; inconclusive means small, poorly fitted or top-dose-only effect, or another doubt; inactive means no such curve, though single readings can be large; an effect the other way counts as inactive or inconclusive. Unless noted, on the % scale 0 is the no-effect control and ±100 the full control effect.

SMILES | HCV inh | AmpC detergent | FMDV inh | AmpC inh no detg | HCMV inh
CC(C)c1ccc(NC(=O)C(Cc2ccccc2)NS(=O)(=O)c2ccc3c(c2)oc(=O)n3C)cc1 (stereo not given) | · | 12% | -10% | · | -24
O=C(Nc1oc2ccccc2c(=O)c1-c1ccc2c(c1)OCO2)c1ccco1 | · | · | 19% | · | -4
COc1ccc(C(=O)C[n+]2cccc(C)c2C)cc1[N+](=O)[O-] | 0% | -3% | -6% | 9% | 40
COc1ccc(-c2cc(C)no2)cc1S(=O)(=O)N1CCOc2ccc(Cl)cc21 | -2% | -12% | 13% | -38% | ?
O=C1C=C(N2CCCCC2)C2(CCCCC2)O1 | -3% | 2% | 7% | -6% | 75
Cc1ccnc(NC(c2ccccc2)c2ccc3cccnc3c2O)c1 (stereo not given) | 13µM* | · | -13% | · | -78*
O=C1C(Cc2ccccc2)Nc2ncnc(N3CCOCC3)c2N1Cc1ccccc1 (stereo not given) | -6% | · | 0% | -1% | -101*!
CCOC(=O)N1CCN(S(=O)(=O)c2ccc(C(=O)N(CCCN(C)C)c3nc4ccc(CC)cc4s3)cc2)CC1 | ? | -1% | -7% | 249% | -62*
O=C(Nc1c2c(nc3ccccc13)CCCC2)c1cccc([N+](=O)[O-])c1 | ? | ? | -19% | -12% | -64*
CCOc1ccc(C(=O)c2oc3ccccc3c2NC(=O)c2cc(-c3ccccc3)on2)cc1 | · | 6% | -6% | · | -17
CC(C)c1ccc(C2/C(=C(/O)c3ccc(F)cc3)C(=O)C(=O)N2CCCN2CCOCC2)cc1 (stereo not given) | 10% | 5% | 10% | 4% | -12
Cc1ccc(CN=C(N)Nc2nc(C)cc(C)n2)cc1 | 16µM* | 3% | -24% | -13% | -80*
COc1ccccc1CNC(=O)C1CCN(Cc2nc(-c3ccc(OC)c(OC)c3)oc2C)CC1 | · | -8% | -1% | · | 3
Cc1ccc(-c2n[nH]c(=O)c3ccccc23)cc1S(=O)(=O)NCC1CCCO1 (stereo not given) | -17% | -3% | 24% | -18% | -5
CCCN1CCN(CCCNC(=O)c2cc3c(s2)-c2ccccc2OC3)CC1 | 10µM* | ? | 0% | 42% | -23
Nc1nnc(P(c2ccccc2)c2ccccc2)s1 | 8% | -1% | -14% | -13% | -64*
CSc1nc2sc3c(c2c(=O)n1Cc1ccccc1)CCC(C(C)(C)C)C3 (stereo not given) | · | -9% | ? | · | -14
CN(C)CCNC(=O)c1cc2c(s1)-c1ccccc1OC2 | 25µM* | -4% | 41% | 22% | 105
O=c1[nH]c2ccccc2n1CCCSCCCn1c(=O)[nH]c2ccccc21 | ? | ? | 20µM* | 35% | -66*
O=C(NCCCN1CCN(c2ccccc2F)CC1)c1cc2c(s1)-c1ccccc1OC2 | · | -5% | 1% | · | ?
C[C@H]1CCC/C=C/[C@@H]2C[C@H](O)C[C@H]2[C@H](O)/C=C/C(=O)O1 | 0.56µM* | -10% | -25% | -3% | -98*
CCc1nnc(NC(=O)c2ccc(S(=O)(=O)N3CCCc4ccccc43)cc2)o1 | ? | -6% | · | -46% | -64*
CSc1cccc(NC(=S)N2CCC(c3ccccc3)C2)c1 (stereo not given) | -29% | -7% | 15% | -32% | -82*
CCOP(=O)(CCP(=O)(OCC)OCC)OCC.C[CH2][Sn]([Cl])([Cl])[CH2]C | 1.6µM* | · | 2.8µM* | · | -101*
Cc1ccc(SCC(=O)OCC(=O)N(CC(C)C)c2c(N)n(Cc3ccccc3)c(=O)[nH]c2=O)c(C)c1 | 10µM* | -1% | -23% | -22% | -11
SMILES | HCV inh | AmpC detergent | FMDV inh | AmpC inh no detg | HCMV inh
CCOc1ccc2nc(N(CCCN(C)C)C(=O)c3ccc4c(c3)CCCC4)sc2c1 | ? | 5% | -47% | 177% | -40
Cc1ccccc1[C@@H](NC(=O)OC(C)(C)C)C(=O)OC(C)(C)C | -2% | -5% | -10% | 23% | -21
CC(=O)c1ccc(N2CCN(C(=O)C3CCCN(c4ncnc5c4nc4n5CCCCC4)C3)CC2)cc1 (stereo not given) | ? | 4% | -8% | 162% | 9
CCOC(=O)C1=C(c2ccccc2)NC(=S)NC1c1ccc(Cl)c([N+](=O)[O-])c1 (stereo not given) | ? | -1% | · | -43% | ·
CCc1ccc(S(=O)(=O)/N=C2\C=C(Nc3ccc(O)cc3)C(=O)c3ccccc32)cc1 | ? | -14% | 35µM* | -35% | ·
O=C(Nc1ccccc1)c1cc(C2CCCN(C(=O)OCc3ccccc3)C2)on1 (stereo not given) | · | · | 41% | · | -16
CCc1ccc2oc(-c3ccc(NC(=O)c4cccc(Cl)c4Cl)cc3)nc2c1 | · | 15% | 13µM* | · | -70*
C(=N\Nc1ccc2ccccc2n1)/c1ccc2c(c1)OCCO2 | 3% | -6% | ? | -37% | -90*
CCOC(=O)N1CCN(S(=O)(=O)c2ccc(C(=O)N(CCCN(C)C)c3nc4ccc(Cl)cc4s3)cc2)CC1 | 11µM* | 0% | -10% | 119% | 8
Fc1ccccc1Nc1nc(NCc2ccco2)nc(N2CCOCC2)n1 | 35µM* | 5% | -20% | 0% | 16
COC(=O)C12OCC34C(CC5C(C)=C(O)C(=O)CC5(C)C3C(O)C1O)OC(=O)C(OC(=O)C=C(C)C)C24 (stereo not given) | · | · | -42% | · | -99*
COc1ccc(S(=O)(=O)N2CCN(C(=O)NCc3ccc(C)cc3)CC2)cc1 | 2% | 1% | -3% | 1% | ?
Cc1cc(C)c(O)c(-c2cc(C(=O)Nc3cccnc3)[nH]n2)c1 | ? | 1% | -21% | 12% | ?
CC[C@H]1CN2CCC1C[C@H]2[C@H](O)c1ccnc2ccc(OC)cc12 (stereo not given in full) | 3% | -9% | -26% | -27% | -68*
COC(=O)C(Cc1ccc(N(CCCl)CCCl)cc1)N=Cc1ccccc1O (stereo not given) | ? | 17% | ? | 202% | -103*
COc1cc(/C=N/N2CCOCC2)ccc1OCc1ccccc1 | -19% | 3% | 0% | 48% | -105*
COC(=O)c1ccccc1NC(=O)C1CCN(C(=O)Cc2ccccc2)CC1 | ? | 5% | -19% | -19% | -12
COc1cccc(C(c2sc3nc(-c4ccco4)nn3c2O)N2CCCC2)c1 (stereo not given) | · | 0% | 77% | · | 34
COC(=O)c1ccc(S(=O)(=O)N2CCN(C(c3ccccc3)c3ccccc3)CC2)n1C | -7% | 9% | 0% | 27% | -4
CC(C)(C)CN1CCN(Cc2nc(-c3ccc(F)cc3)cs2)CC1CCO (stereo not given) | 2.2µM* | -5% | ? | 96% | -64*
COc1ccc(OC)c(NC(=O)c2cc(-c3cc(C)cc(C)c3O)n[nH]2)c1 | 4µM* | -3% | 2% | -31% | -68*
